The source of these data is PubChem BioAssay (NCI).

Among the test systems are HCT-15 colon; HT29 colon; SNB-75 CNS; SNB-19 CNS; U251 CNS; PC-3 prostate; SK-MEL-5 melanoma; UACC-62 melanoma; LOX IMVI melanoma; SK-MEL-28 melanoma; SK-MEL-2 melanoma; EKVX NSCLC; SN12C renal; UO-31 renal; TK-10 renal; ACHN renal; CAKI-1 renal; CCRF-CEM leukemia; MOLT-4 leukemia; A498 renal.
Common to all, as to test: NCI-60 one-dose screen, 48 h (100 = growth as untreated, 0 = no growth, -100 = all killed)
Holding throughout (settings): 10 µM unless noted

This is part of a sample that, as a whole, favours compounds with a hit. Of some 83,000 tested, about 20% had one in any assay.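 Assay: single dose, 48 h. Readout: percent growth (0 = no net growth; negative = cell death). Active: <10.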 Values without a mark were called inactive. Active and inactive are the calls of the source.

Consider `Cc1ccc(S(=O)(=O)NNC(=O)/C(=C\c2ccc(Cl)cc2)c2nc3ccccc3s2)cc1`, for which the growth was 79.5% with HCT-15 colon; 106% in the experiment with HT29 colon; 68.4% in the experiment with SNB-75 CNS; 88.3% in the experiment with SNB-19 CNS; 97.5% with U251 CNS; 90.5% in the experiment with PC-3 prostate. Moreover, the growth was 94.9% with SK-MEL-5 melanoma; 80.7% in the experiment with UACC-62 melanoma; 90.5% in the experiment on LOX IMVI melanoma; 101% in the experiment on SK-MEL-28 melanoma; 99.4% in the experiment with SK-MEL-2 melanoma; 91.1% in the experiment on EKVX NSCLC. The growth in the experiment with SN12C renal was 92.5%; in the experiment on UO-31 renal, 75.1%; in the experiment on TK-10 renal, 132%; in the experiment on ACHN renal it was 97.7%; with CAKI-1 renal, 83.8%; with CCRF-CEM leukemia, 83.6%. In the experiment with MOLT-4 leukemia, the growth was 80.1%.

For the molecule `C=C1C(=O)O[C@H]2[C@H]1CC/C(CNC(=O)/C=C/c1cccc(OC)c1)=C\CC[C@@]1(C)O[C@@H]21`, the growth with HCT-15 colon is -44.7% (active); in the experiment with HT29 colon it was -36.7% (active); with SNB-75 CNS, 90.1%; in the experiment on SNB-19 CNS, 55.5%; in the experiment on U251 CNS it was 47.3%; with PC-3 prostate it was 36%. Also, the growth was 67.8% in the experiment with SK-MEL-5 melanoma; -26.6% (active) in the experiment with UACC-62 melanoma; 0.442% (active) in the experiment with LOX IMVI melanoma; -48.7% (active) in the experiment with SK-MEL-28 melanoma; 55.6% with SK-MEL-2 melanoma; -20.2% (active) in the experiment with EKVX NSCLC. Moreover, the growth in the experiment with SN12C renal was 6.02% (active); in the experiment with UO-31 renal, -94.6% (active); in the experiment on TK-10 renal it was -37.7% (active); in the experiment on ACHN renal, -79.7% (active); in the experiment with CAKI-1 renal, -71.9% (active); in the experiment with CCRF-CEM leukemia, 1.02% (active). Further, the growth in the experiment on MOLT-4 leukemia is -3.23% (active).

Consider `C=C(C)[C@@H]1CC[C@]2(CN)CC[C@]3(C)[C@H](CC[C@@H]4[C@@]5(C)CCCNC(C)(C)[C@@H]5CC[C@]43C)[C@@H]12`, for which the growth with HCT-15 colon is -92.4% (active); in the experiment with HT29 colon, -85.8% (active); in the experiment on SNB-75 CNS, -27.7% (active); with SNB-19 CNS, -58.5% (active); in the experiment with U251 CNS it was -89.7% (active); in the experiment on PC-3 prostate, -10.5% (active). For the same molecule, the growth in the experiment with SK-MEL-5 melanoma is -9.72% (active); with UACC-62 melanoma, 29%; in the experiment with LOX IMVI melanoma, -98.3% (active); with SK-MEL-28 melanoma it was -28.3% (active); in the experiment with SK-MEL-2 melanoma, 6.75% (active); in the experiment on EKVX NSCLC it was 6.81% (active). Besides, the growth with SN12C renal is -25.5% (active); in the experiment with UO-31 renal it was 5.31% (active); with TK-10 renal, -10.6% (active); in the experiment on ACHN renal, -91.8% (active); with CAKI-1 renal it was -94.5% (active); in the experiment on CCRF-CEM leukemia, -27.4% (active). Also, in the experiment with MOLT-4 leukemia, the growth was -45.4% (active).

`COc1ccc(/C=C2\Oc3cc(OCCCN4CCCCC4)ccc3C2=O)cc1OC`: the growth in the experiment with HCT-15 colon was 76.4%; with HT29 colon, 59.3%; in the experiment on SNB-75 CNS it was 78.9%; in the experiment on SNB-19 CNS, 93.7%; in the experiment with U251 CNS, 94.2%; in the experiment on PC-3 prostate it was 79.6%. Besides, the growth in the experiment with SK-MEL-5 melanoma was 94.5%; in the experiment on UACC-62 melanoma, 99.1%; in the experiment with LOX IMVI melanoma, 81.7%; in the experiment on SK-MEL-28 melanoma it was 105%; in the experiment on SK-MEL-2 melanoma it was 108%; with EKVX NSCLC, 91.5%. The growth with SN12C renal is 93.5%; with UO-31 renal it was 67.9%; with TK-10 renal, 89.1%; with ACHN renal, 93.2%; with CCRF-CEM leukemia, 28.9%; with MOLT-4 leukemia it was 83.3%.

As for `Cn1ccnc1C(=O)/C=C/c1ccc(CC(=O)Nc2ccc(Cl)cc2)cc1`, the growth was 5.48% (active) with HCT-15 colon; 3.03% (active) in the experiment on HT29 colon; 11.8% in the experiment on SNB-75 CNS; 6.66% (active) with SNB-19 CNS; 6.28% (active) in the experiment on U251 CNS; 32.7% in the experiment with PC-3 prostate. Besides, the growth in the experiment with SK-MEL-5 melanoma was 33.3%; in the experiment with UACC-62 melanoma, 35%; in the experiment with LOX IMVI melanoma, 13.1%; with SK-MEL-28 melanoma, 70.9%; in the experiment with SK-MEL-2 melanoma, 89.7%; in the experiment on EKVX NSCLC it was 40.6%. In addition, the growth in the experiment with SN12C renal is 2.21% (active); in the experiment on UO-31 renal it was 23.3%; in the experiment on TK-10 renal, 27%; in the experiment with ACHN renal it was 49.8%; with CCRF-CEM leukemia, 4.18% (active); with MOLT-4 leukemia, 5.64% (active).

As to `CCN1Cc2nc3sc(C)c(C)c3c(=O)n2C=C1C`, the growth in the experiment on HCT-15 colon was 49.7%; in the experiment on HT29 colon it was 22.1%; with SNB-75 CNS, 88%; in the experiment with SNB-19 CNS it was 49.4%; with U251 CNS, 24.3%; in the experiment on PC-3 prostate, -6.34% (active). Besides, the growth in the experiment with SK-MEL-5 melanoma is 78.7%; with UACC-62 melanoma, 46.9%; in the experiment on LOX IMVI melanoma it was 53.5%; in the experiment on SK-MEL-28 melanoma, 67.3%; in the experiment on SK-MEL-2 melanoma, 91.9%; with EKVX NSCLC, 59.8%. Further, the growth in the experiment on SN12C renal is 57.1%; in the experiment with UO-31 renal, 34.4%; in the experiment with TK-10 renal it was 87.5%; in the experiment on ACHN renal, 65.3%; with A498 renal, 108%; in the experiment on MOLT-4 leukemia, -3.45% (active).

For the molecule `COc1ccc(C(=O)c2nc3ccccc3n2CC(=O)c2ccc(Cl)cc2)cc1`, the growth was 17.4% with HCT-15 colon; 16.1% with HT29 colon; 1.37% (active) in the experiment on SNB-75 CNS; 48.2% with SNB-19 CNS; 22.7% with U251 CNS; 34.9% in the experiment on PC-3 prostate. Also, the growth with SK-MEL-5 melanoma was 20.5%; with UACC-62 melanoma, 13.2%; with LOX IMVI melanoma it was 39.2%; in the experiment with SK-MEL-28 melanoma, 45.5%; in the experiment on SK-MEL-2 melanoma, 63.5%; in the experiment on EKVX NSCLC, 86%. Further, the growth is 45.5% with SN12C renal; 45.6% with UO-31 renal; 51.7% in the experiment on TK-10 renal; 48.6% in the experiment with ACHN renal; 72.5% in the experiment on A498 renal; 13.8% in the experiment with CCRF-CEM leukemia. In addition, in the experiment on MOLT-4 leukemia, the growth was 17.2%.

Turning to `COc1ccc(C(=O)Cn2c(C(=O)c3ccccc3)nc3ccccc32)cc1`, the growth was 18.6% in the experiment with HCT-15 colon; 14.2% in the experiment on HT29 colon; -8.26% (active) in the experiment with SNB-75 CNS; 55.2% in the experiment on SNB-19 CNS; 25.1% with U251 CNS; 29.7% in the experiment with PC-3 prostate. The growth was -1.14% (active) with SK-MEL-5 melanoma; 15.7% in the experiment with UACC-62 melanoma; 43.8% in the experiment with LOX IMVI melanoma; 94.2% in the experiment with SK-MEL-28 melanoma; 64.2% in the experiment with SK-MEL-2 melanoma; 71.2% in the experiment with EKVX NSCLC. The growth with SN12C renal was 43%; with UO-31 renal, 32.7%; with TK-10 renal, 59.6%; in the experiment on ACHN renal, 46.1%; in the experiment with CAKI-1 renal it was 24%; in the experiment on MOLT-4 leukemia, 7.92% (active).
